From the supplement of paper PMC11732987, “Enantioselective OTUD7B fragment discovery through chemoproteomics screening and high-throughput optimisation” (Communications Chemistry, 2025)

Legend:
Experiment in all cases: log2 ratio of Biotin-Ahx-Ub-VS probe labelling (fragment/DMSO); higher = less target engagement (more negative = stronger competition), active = hit call of the paper (q ≤ 0.05, log2 ratio ≤ -1)
Details in all cases: compound concentration: 200 uM; treatment time: 3 h
[1] = molecular target: T1, ALG13 (UniProt Q9NP73)
T1 sequence (whole entry): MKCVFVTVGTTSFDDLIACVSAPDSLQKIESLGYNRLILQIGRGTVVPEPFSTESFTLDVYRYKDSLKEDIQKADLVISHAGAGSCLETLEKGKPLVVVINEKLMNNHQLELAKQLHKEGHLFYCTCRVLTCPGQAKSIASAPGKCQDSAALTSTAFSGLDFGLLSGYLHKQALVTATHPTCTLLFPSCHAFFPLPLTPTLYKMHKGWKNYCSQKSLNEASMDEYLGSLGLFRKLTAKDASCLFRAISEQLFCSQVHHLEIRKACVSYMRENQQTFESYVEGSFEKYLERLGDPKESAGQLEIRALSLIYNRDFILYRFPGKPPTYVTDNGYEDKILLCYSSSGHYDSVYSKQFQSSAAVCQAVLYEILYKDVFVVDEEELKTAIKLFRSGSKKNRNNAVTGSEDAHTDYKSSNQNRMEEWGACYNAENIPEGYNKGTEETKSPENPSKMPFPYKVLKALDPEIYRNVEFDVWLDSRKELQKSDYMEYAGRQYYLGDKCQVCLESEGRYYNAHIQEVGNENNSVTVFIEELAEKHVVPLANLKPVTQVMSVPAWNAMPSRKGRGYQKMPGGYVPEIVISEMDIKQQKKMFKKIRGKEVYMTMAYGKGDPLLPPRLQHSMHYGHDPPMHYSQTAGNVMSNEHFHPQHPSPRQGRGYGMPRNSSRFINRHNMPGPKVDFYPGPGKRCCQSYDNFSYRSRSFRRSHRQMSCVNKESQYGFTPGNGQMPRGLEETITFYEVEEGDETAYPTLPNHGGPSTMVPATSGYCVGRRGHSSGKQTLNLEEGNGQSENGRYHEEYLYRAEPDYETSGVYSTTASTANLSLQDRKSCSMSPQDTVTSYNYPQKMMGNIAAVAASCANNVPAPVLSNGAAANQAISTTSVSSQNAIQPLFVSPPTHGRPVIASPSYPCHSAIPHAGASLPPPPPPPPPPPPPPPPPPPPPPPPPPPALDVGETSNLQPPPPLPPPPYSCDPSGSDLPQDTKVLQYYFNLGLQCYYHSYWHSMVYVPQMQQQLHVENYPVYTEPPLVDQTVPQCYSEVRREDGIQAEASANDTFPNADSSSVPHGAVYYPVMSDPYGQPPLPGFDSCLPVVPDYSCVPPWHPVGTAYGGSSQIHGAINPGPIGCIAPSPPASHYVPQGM
Method in brief: (§1)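 Global-median-normalised Spectronaut label-free quantities were compared by unpaired t-test, and values are average log2 ratios of fragment over vehicle. Only proteins with ≥2 unique peptides were used. HEK293T lysate (495 µg per sample) was treated in triplicate with fragment at 200 µM or vehicle for 3 h and then with Biotin-Ahx-Ub-VS at 0.5 µM final for 1 h. Labelled DUBs were then NeutrAvidin-enriched, digested with LysC and trypsin, and run by diaPASEF LC-MS/MS.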

[2] = molecular target: ATXN3 (UniProt P54252)
Sequence of ATXN3 (P54252 whole entry): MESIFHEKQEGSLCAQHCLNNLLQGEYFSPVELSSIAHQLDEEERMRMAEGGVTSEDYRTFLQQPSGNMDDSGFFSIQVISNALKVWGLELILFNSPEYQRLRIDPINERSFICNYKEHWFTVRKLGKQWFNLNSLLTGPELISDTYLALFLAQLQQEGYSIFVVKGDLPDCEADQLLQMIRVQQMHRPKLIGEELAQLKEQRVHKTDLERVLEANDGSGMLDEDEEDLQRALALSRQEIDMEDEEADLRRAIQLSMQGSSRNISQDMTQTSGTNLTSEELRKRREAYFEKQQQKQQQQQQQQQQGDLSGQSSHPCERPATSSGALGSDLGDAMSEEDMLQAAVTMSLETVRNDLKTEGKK
Method in brief: as §1

[3] = molecular target: T2, BAP1 (UniProt Q92560)
T2 sequence (whole entry): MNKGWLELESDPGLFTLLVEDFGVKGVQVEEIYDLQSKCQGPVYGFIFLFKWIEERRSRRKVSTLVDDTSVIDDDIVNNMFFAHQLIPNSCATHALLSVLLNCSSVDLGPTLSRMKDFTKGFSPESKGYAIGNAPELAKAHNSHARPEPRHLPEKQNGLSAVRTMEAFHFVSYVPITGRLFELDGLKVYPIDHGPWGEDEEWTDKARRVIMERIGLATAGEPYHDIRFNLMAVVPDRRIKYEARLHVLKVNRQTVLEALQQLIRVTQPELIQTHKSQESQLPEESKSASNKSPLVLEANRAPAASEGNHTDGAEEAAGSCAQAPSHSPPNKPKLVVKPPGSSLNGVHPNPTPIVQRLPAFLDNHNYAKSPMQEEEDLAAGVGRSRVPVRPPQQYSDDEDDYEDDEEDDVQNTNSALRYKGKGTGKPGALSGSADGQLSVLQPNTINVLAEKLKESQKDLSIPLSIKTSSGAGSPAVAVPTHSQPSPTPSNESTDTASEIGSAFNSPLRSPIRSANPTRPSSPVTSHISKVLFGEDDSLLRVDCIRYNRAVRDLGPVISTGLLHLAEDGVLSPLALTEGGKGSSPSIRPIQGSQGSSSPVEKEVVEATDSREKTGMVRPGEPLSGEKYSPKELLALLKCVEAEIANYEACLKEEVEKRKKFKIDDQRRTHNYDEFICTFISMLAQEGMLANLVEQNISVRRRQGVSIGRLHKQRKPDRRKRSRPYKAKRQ
Method in brief: as §1

[4] = molecular target: EIF3F (UniProt O00303)
Sequence of EIF3F (O00303 whole entry): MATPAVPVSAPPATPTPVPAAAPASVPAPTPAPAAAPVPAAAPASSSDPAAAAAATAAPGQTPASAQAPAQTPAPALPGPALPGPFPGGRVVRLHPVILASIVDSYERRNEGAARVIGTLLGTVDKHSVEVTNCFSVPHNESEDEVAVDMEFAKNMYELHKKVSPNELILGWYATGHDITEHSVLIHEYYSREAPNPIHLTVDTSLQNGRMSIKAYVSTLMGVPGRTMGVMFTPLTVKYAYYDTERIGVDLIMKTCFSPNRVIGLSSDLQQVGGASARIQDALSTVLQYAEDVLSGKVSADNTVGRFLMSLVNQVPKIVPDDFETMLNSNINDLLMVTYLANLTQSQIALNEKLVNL
Method in brief: as §1

[5] = molecular target: EIF3H (UniProt O15372)
Sequence of EIF3H (O15372 whole entry): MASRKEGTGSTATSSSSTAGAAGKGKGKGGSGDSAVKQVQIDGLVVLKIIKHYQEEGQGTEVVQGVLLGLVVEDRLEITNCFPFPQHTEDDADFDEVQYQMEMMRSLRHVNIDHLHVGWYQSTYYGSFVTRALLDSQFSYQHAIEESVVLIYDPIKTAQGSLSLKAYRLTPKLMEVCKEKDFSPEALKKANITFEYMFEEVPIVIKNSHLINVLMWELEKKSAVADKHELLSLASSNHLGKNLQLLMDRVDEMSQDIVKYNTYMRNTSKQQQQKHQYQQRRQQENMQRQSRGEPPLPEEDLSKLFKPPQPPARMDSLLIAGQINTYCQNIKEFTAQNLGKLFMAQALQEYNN
Method in brief: as §1

[6] = molecular target: T3, FAM105A (UniProt Q9NUU6)
T3 sequence (whole entry): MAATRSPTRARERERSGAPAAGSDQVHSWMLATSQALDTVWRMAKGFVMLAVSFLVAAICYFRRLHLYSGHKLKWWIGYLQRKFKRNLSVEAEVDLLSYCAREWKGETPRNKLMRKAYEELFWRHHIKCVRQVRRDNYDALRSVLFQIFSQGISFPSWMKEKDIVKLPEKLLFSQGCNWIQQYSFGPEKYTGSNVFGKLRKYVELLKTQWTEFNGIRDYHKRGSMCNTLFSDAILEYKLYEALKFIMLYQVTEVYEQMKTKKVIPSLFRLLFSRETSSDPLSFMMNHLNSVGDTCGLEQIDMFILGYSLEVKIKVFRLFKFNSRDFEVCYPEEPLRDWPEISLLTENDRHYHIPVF
Method in brief: as §1

[7] = molecular target: OTUB1 (UniProt Q96FW1)
Sequence of OTUB1 (Q96FW1 whole entry): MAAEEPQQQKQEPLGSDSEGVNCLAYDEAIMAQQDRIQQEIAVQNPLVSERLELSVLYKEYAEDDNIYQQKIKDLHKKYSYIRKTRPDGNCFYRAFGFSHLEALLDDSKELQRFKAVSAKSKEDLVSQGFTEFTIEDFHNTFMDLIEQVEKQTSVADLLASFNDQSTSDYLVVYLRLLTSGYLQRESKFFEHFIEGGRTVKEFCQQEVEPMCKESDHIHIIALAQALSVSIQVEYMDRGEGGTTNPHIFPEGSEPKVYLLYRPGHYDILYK
Method in brief: as §1

[8] = molecular target: T4, OTUD4 (UniProt Q01804)
T4 sequence (whole entry): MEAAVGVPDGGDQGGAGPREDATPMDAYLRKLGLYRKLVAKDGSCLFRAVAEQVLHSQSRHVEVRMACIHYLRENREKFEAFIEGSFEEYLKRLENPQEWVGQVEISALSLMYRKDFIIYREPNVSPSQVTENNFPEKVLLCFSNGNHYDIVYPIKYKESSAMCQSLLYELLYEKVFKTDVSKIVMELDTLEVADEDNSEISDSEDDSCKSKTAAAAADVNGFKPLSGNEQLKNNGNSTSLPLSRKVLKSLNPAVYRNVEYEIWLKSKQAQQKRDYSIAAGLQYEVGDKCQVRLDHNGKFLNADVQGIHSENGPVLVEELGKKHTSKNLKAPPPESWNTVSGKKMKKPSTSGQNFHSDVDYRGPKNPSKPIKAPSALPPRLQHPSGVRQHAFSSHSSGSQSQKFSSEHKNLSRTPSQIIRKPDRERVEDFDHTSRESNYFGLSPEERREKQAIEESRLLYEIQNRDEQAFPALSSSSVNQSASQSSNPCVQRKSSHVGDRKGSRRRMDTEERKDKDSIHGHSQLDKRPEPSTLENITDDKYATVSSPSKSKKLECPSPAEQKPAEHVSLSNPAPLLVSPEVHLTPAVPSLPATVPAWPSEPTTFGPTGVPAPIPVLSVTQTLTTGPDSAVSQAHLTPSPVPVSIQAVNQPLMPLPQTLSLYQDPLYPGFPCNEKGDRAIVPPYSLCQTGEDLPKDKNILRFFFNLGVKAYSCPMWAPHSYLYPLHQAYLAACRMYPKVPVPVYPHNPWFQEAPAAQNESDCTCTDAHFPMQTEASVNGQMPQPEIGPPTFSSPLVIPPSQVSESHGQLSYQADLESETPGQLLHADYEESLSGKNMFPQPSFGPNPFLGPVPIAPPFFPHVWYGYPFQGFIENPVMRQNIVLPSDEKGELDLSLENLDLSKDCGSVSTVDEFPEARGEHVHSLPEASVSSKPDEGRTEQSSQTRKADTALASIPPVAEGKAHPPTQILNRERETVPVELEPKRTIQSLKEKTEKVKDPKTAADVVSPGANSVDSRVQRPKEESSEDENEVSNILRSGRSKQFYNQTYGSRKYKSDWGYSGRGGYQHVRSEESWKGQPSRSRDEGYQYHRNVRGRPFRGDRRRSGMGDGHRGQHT
Method in brief: as §1

[9] = molecular target: T5, OTUD5 (UniProt Q96G74)
T5 sequence (whole entry): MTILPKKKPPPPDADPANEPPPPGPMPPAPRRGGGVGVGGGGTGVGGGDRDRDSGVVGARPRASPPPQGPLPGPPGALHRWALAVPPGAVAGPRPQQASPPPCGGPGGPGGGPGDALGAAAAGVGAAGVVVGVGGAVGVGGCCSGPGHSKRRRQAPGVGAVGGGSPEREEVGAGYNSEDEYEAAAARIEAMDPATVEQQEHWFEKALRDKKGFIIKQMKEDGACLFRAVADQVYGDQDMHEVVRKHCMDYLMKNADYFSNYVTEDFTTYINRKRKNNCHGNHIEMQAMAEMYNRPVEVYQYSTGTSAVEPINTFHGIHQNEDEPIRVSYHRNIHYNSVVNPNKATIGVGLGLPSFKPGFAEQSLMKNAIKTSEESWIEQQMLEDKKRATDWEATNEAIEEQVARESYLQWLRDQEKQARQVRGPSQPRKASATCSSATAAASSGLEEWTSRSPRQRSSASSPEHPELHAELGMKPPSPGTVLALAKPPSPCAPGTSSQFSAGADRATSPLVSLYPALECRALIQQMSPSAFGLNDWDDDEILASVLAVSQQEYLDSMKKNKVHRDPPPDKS
Method in brief: as §1

Measured: log2 ratio of Biotin-Ahx-Ub-VS probe labelling

O=C(CCl)N1CC=C(c2c[nH]c3ccccc23)CC1
active: [2] -1.2 | [3] -1.95 | [9] -1.27
inactive: [1] -0.249 | [4] -0.308 | [5] 0.184 | [6] -0.087 | [7] -0.218 | [8] -0.412
